Laboratory results published in PubChem BioAssay.
Calls of active or inactive are those of the source.

Assays:
Albumin (Bos taurus) = Albumin (Bos taurus) (UniProt P02769); assay: compounds binding labelled BSA control protein – biochemical, small-molecule microarray, Alexa647 label, 635/667 nm fluorescence, artefact control for SMM control protein annotation, profiling panel (AID 1118); details: BSA-A647 binding, fluorescence 635 nm, higher = more signal;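 also: score merges 667 nm emission intensity and signal-to-noise per printed compound spot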
[1] = probe aXIP binding to arrayed compounds – biochemical, NeuroSMM set, 635/667 nm fluorescence, primary screen (AID 1119); details: small-molecule microarray, higher = more signal, called active from +8 up or from −8 down;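 also: probe is the protein aXip251-270 applied at 1 µg/mL to compound-printed slides; binding of probe to printed compounds measured as 667 nm fluorescence plus signal to noise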
[2] = probe aNOTCH3 binding on compound microarray – biochemical, small-molecule microarray, 635/667 nm fluorescence, primary screen (AID 1120); details: higher = more signal;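 also: probe is a biotin-tagged antibody raised against NOTCH3 rather than NOTCH3 protein; score merges spot fluorescence near 667 nm with spot signal to noise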
[3] = probe aNOTCH2 binding on compound microarray – biochemical, small-molecule microarray, 635/667 nm fluorescence, primary screen (AID 1121); details: higher = more signal;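 also: score merges feature fluorescence read at 667 nm with its signal to noise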
[4] = target: Carbonic anhydrase 2 (Homo sapiens) (UniProt P00918); assay: compounds binding carbonic anhydrase 2 – biochemical, small-molecule microarray, Alexa647-labelled CAII, profiling panel (AID 1122); details: CAII-A647 binding fluorescence, higher = more signal
[5] = COS7 lysate on small-molecule microarray, probe aHis, 635 nm (AID 1123); details: COS7 cell lysate, fluorescence, higher = more signal;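 also: z-score combines 667nm fluorescence intensity with signal-to-noise per printed compound spot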
[6] = probe aLAP1 signal on lysate-treated microarray – cell lysate, small-molecule microarray, COS7 lysate, primary screen (AID 1124); details: probe aLAP1, fluorescence, higher = more signal;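 also: lysate comes from COS7 cells expressing LAP1 and is applied at 0.3 µg/mL; score merges spot fluorescence near 667 nm with signal-to-noise over triplicate slides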
Sam68 (KHDRBS1) = assay: compounds binding KHDRBS1 protein – biochemical, small-molecule microarray, 635 nm fluorescence, primary screen (AID 1125); details: higher = more signal;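 also: score merges 667 nm channel intensity with signal to noise over triplicate slides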
[7] = test system: Chordin-like protein 2 (CHRDL2); assay: compounds binding chordin-like 2 – biochemical, small-molecule microarray, 635 nm fluorescence, primary screen (AID 1126); details: fluorescence 635 nm, higher = more signal;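 also: printed compound slides probed with Chrdl2 protein at 4 µg/mL for 1 h at 4 C; score merges 667 nm emission intensity with signal to noise over three replicate slides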
[8] = target: Concanavalin-A (Canavalia ensiformis) (UniProt P02866); assay: compounds binding concanavalin A lectin – biochemical, small-molecule microarray, Alexa647 label, 635 nm, artefact control for SMM control protein annotation, primary screen (AID 1127); details: ConA-A647 binding fluorescence, higher = more signal;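 also: z combines 667 nm emission intensity with signal-to-noise across three replicate slides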
Chain of Concanavalin-A (Canavalia ensiformis) (P02866 whole entry, looked up): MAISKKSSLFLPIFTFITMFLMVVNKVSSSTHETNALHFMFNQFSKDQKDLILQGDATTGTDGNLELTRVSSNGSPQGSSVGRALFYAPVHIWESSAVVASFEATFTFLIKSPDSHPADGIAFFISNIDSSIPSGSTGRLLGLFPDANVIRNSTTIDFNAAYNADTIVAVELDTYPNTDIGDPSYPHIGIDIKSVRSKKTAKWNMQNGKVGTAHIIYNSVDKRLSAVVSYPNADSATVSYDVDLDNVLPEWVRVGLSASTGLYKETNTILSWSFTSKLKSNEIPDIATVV

Chain of Albumin (Bos taurus) (P02769 whole entry, looked up): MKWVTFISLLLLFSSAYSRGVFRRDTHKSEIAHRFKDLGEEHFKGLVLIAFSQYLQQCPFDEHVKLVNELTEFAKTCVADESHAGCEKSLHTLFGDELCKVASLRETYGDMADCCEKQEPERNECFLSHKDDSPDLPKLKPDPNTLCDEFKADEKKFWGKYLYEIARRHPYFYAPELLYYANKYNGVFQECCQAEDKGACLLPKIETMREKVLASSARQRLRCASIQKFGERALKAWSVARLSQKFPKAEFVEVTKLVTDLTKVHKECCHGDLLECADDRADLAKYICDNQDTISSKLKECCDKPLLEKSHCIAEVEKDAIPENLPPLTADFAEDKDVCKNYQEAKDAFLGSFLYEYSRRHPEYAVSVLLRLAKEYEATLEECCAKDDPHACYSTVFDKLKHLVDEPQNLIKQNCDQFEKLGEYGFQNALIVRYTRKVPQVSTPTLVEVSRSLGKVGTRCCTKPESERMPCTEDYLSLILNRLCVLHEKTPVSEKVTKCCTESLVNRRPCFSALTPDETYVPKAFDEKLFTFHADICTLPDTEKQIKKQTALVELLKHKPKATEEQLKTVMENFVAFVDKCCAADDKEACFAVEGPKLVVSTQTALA

Structure (SMILES)	composite z-score (Albumin (Bos taurus))	composite Z-score [1]	composite z-score [2]	composite z-score [3]	composite z-score [4]	composite z-score [5]	composite z-score [6]	composite z-score (Sam68 (KHDRBS1))	composite z-score [7]	composite z-score [8]
CCOC(=O)C[C@H]1[C@H](OC(=O)c2cc3ccccc3oc2=O)[C@@H](NC(=O)Cc2ccc(OC)cc2)c2cc(OCCCO)ccc2N1C(=O)Cc1ccc(OC)cc1	0.112	0.594 (inactive)	0.0522	-0.162	0.709	0.638	-0.0915	0.23	0.441	0.817
CC(C)[Si](C#Cc1ccccc1)(O[C@H](c1ccccc1)c1cn(Cc2ccccc2)nn1)C(C)C	0.939	0.708 (inactive)	-0.127	-0.189	0.57	0.467	0.471	0.879	0.664	1.17
Cc1ccc(N2C(=O)c3ccccc3[C@@H](C(=O)NCCN3CCOCC3)[C@@H]2c2ccc(CO)cc2)nc1	0.132	0.309 (inactive)	0.595	-0.162	-0.234	0.719	-0.496	-0.342	-1.27	-0.469
COC(=O)C1=CC(c2ccc(CO)cc2)=CC(C2CC2)N(Cc2cc3c(cc2Br)OCO3)C=C1C(=O)OC (stereo not given)	0.861	2.69 (inactive)	0.448	0.165	0.814	2.82	1.24	1.31	0.0562	1.19
CN1C(=O)C2C=CC(C(O)c3cccs3)N(N(c3ccccc3)c3ccccc3)C2C1=O (stereo not given)	0.994	0.343 (inactive)	0.17	-0.0037	0.714	1.69	0.518	1.02	-0.362	0.644
O=C1O[C@@H](c2ccccc2)[C@@H](c2ccccc2)N2[C@@H](c3ccccc3OCCO)[C@]3(C(=O)Nc4ccc(C#CC5(O)CCCCCC5)cc43)[C@@H](C(=O)N3CCCCCCC3)[C@H]12	-0.411	9.73 (active)	2.33	1.21	1.06	5.19	1.41	1.33	1.69	0.93
O=C1c2ccccc2[C@](Cc2ccccc2I)(C(=O)NCCN2CCOCC2)[C@H](c2ccc(CO)cc2)N1Cc1ccccc1C(F)(F)F	0.543	-0.0238 (inactive)	-0.0014	-0.0771	0.594	2.09	0.329	1.29	-0.408	1.13
C=C(C(=O)CC[C@@H](OC(=O)c1cccnc1)c1cccc(OCCO)c1)C(C)C	-0.176	0.437 (inactive)	0.0286	-0.141	0.14	-0.588	1.3	-0.588	-0.114	0.297
COc1ccc(CCNC(=O)[C@@H]2c3ccccc3C(=O)N(Cc3cc(F)cc(C(F)(F)F)c3)[C@H]2c2ccc(CO)cc2)cc1	-0.0885	-0.795 (inactive)	0.249	0.207	0.753	2.1	1.51	1.03	0.0818	0.198
CN(C)C(=O)[C@]1(CCS(=O)(=O)c2ccccc2)N=C(c2ccc(OCCCO)cc2)O[C@@H]1c1ccccc1CN=[N+]=[N-]	0.955	0.581 (inactive)	0.0743	0.139	0.73	2.78	0.766	1.3	-0.109	1.17
O=C(N1CCOCC1)[C@]1(CCS(=O)(=O)c2ccccc2)N=C(c2ccc(OCCCO)cc2)O[C@@H]1c1ccccc1	1.03	1.35 (inactive)	0.149	-0.0256	0.441	2.86	0.473	1.31	-0.62	1.21
CC(C)c1ccc(NN2C(C(O)C3CCCCC3)C=CC3C(=O)N(c4ccccc4)C(=O)C32)cc1 (stereo not given)	0.98	0.637 (inactive)	0.286	0.0836	0.632	1.78	0.948	1.31	-0.261	1.14
COCCOC(=O)N1C(=O)[C@@]2(c3cc(C#CCCO)ccc31)[C@H](C(=O)N1CCN(c3ncccn3)CC1)[C@H]1C(=O)O[C@H](c3ccccc3)[C@H](c3ccccc3)N1[C@@H]2c1ccc(OCCO)cc1	0.788	-0.265 (inactive)	0.199	-0.0817	0.621	2.13	0.419	1.29	0.372	1.12
COc1ccc(NN2C(C(O)c3ccccc3)C=CC3C(=O)N(C4CCCCC4)C(=O)C32)cc1 (stereo not given)	0.74	0.38 (inactive)	0.147	-0.0047	0.749	2.67	0.4	1.32	-0.223	1.12
C=CCNC(=O)[C@H]1[C@@H]2C(=O)O[C@@H](c3ccccc3)[C@@H](c3ccccc3)N2[C@@H](c2ccc(O)cc2)[C@]12C(=O)Nc1ccccc12	-0.118	-0.139 (inactive)	-0.278	-0.0681	0.331	0.45	0.219	1.07	-0.21	0.872
O=C/C=C/c1ccc(-c2ccccc2)cc1	-1.04	-0.646 (inactive)	-0.172	-0.0843	-0.202	-0.327	1.35	-0.789	0.438	-0.518

Structure (SMILES)	composite z-score (Albumin (Bos taurus))	composite Z-score [1]	composite z-score [2]	composite z-score [3]	composite z-score [4]	composite z-score [5]	composite z-score [6]	composite z-score (Sam68 (KHDRBS1))	composite z-score [7]	composite z-score [8]
[N-]=[N+]=NCc1ccccc1C[C@@]1(C(=O)NCCN2CCOCC2)N=C(c2ccc(OCCCO)cc2)O[C@@H]1c1ccccc1	0.818	1.03 (inactive)	0.307	-0.106	0.655	2.77	0.136	1.19	-0.879	0.944
OCCCc1cc[n+](Cc2cc3c(cc2Br)OCO3)cc1	0.038	-0.0354 (inactive)	0.0785	-0.112	-0.213	-0.608	0.324	-0.724	-0.418	-1.9
C=CCNC(=O)[C@@H]1[C@H]2C(=O)O[C@H](c3ccccc3)[C@H](c3ccccc3)N2[C@H](c2ccc(OCCO)cc2)[C@@]12C(=O)Nc1ccc(C#CC3=CCCCC3)cc12	0.806	0.653 (inactive)	0.0493	-0.145	0.512	1.33	0.402	1.3	0.0821	1.14
CCc1cccc(NC(=O)O[C@H]2[C@H](OC(=O)Nc3ccccc3-c3ccccc3)[C@H](OC(=O)Nc3ccccc3-c3ccccc3)[C@@H](OC)O[C@@H]2CO)c1	0.715	0.814 (inactive)	0.122	-0.0273	0.728	2.04	0.0611	1.28	0.478	1.12
C=CCNC(=O)[C@@H]1[C@H]2C(=O)O[C@H](c3ccccc3)[C@H](c3ccccc3)N2[C@H](c2ccc(OCCO)cc2)[C@@]12C(=O)Nc1ccc(C#CCNC(N)=O)cc12	0.567	0.0324 (inactive)	-0.076	-0.13	0.336	0.813	0.268	1.33	-0.822	0.6
C[C@]12C(=O)N(CCO)[C@@H]3C(=O)N(c4ccc(Cl)cc4)CC=CC31O[C@@H]1/C=C\CCCOC(=O)C12 (stereo not given in full)	0.575	0.0414 (inactive)	-0.183	-0.0798	0.883	-0.485	-0.0785	-0.0284	-1.62	-0.263
[N-]=[N+]=NCc1ccccc1[C@H]1OC(c2ccc(OCCCO)cc2)=N[C@@]1(CCS(=O)(=O)c1ccccc1)C(=O)NCCN1CCOCC1	0.888	0.516 (inactive)	0.596	0.163	0.621	2.76	0.654	1.3	-0.222	0.944
COC(=O)C(CC#Cc1ccc2c(c1)[C@]1(C(=O)N2)[C@H](C(=O)N2CCCCCCC2)[C@H]2C(=O)O[C@H](c3ccccc3)[C@H](c3ccccc3)N2[C@@H]1c1ccc(OCCO)cc1)C(=O)OC	0.844	10.3 (active)	2.18	1.19	1.12	5.47	0.497	1.33	1.57	1.18
O=C(NCCN1CCOCC1)[C@@H]1c2ccccc2C(=O)N(CC23CC4CC(CC(C4)C2)C3)[C@H]1c1ccc(CO)cc1	0.974	0.864 (inactive)	0.216	0.0129	0.642	2.17	0.522	1.3	0.0884	1.14
O=C(CS)NCCCCCCNC(=O)[C@H]1C[C@H]2C(=O)NCC(=O)N2[C@H]1c1cccc(OCCO)c1	-0.509	0.54 (inactive)	0.191	-0.0995	0.458	1.37	0.122	0.221	0.283	0.966
O=C1C2C=CC(C(O)C3CCCCC3)N(Nc3ccccc3F)C2C(=O)N1c1ccccc1 (stereo not given)	0.97	0.485 (inactive)	0.457	0.252	0.244	2.71	1	1.31	0.426	1.2
[N-]=[N+]=Nc1ccccc1C[C@]1(C(N)=O)COC(c2ccc(OCCCO)cc2)=N1	0.66	0.745 (inactive)	0.148	0.105	0.77	2.98	1.46	0.0271	-0.324	-0.401
COC(=O)c1ccc(OC)c(/C=C\CC(OC(=O)c2ccncc2)c2ccccc2)c1 (stereo not given)	-0.311	0.63 (inactive)	-0.0077	-0.168	0.387	0.0584	-0.304	-0.0077	1.37	0.535
COCCOC(=O)N1C(=O)[C@@]2(c3cc(C#CC4=CCCCC4)ccc31)[C@H](C(=O)N1CCCCCCC1)[C@H]1C(=O)O[C@H](c3ccccc3)[C@H](c3ccccc3)N1[C@@H]2c1ccccc1OCCO	0.321	0.496 (inactive)	0.733	0.0596	0.522	1.58	1.2	1.3	0.6	1.11
[N-]=[N+]=NCc1ccccc1[C@H]1OC(c2ccc(OCCCO)cc2)=N[C@@]1(Cc1ccccc1N=[N+]=[N-])C(=O)O	0.892	0.59 (inactive)	0.297	0.0889	0.63	1.43	0.455	1.33	0.0332	1.14
CC(C)c1ccc(NN2C(C(O)C(C)c3ccccc3)C=CC3C(=O)N(c4ccccc4)C(=O)C32)cc1 (stereo not given)	1.03	0.304 (inactive)	0.578	0.589	0.749	3.34	0.952	1.28	0.306	1.17
